Measurements reported in PubChem BioAssay AID1159580 (chemical genetic matrix, 2015).
The whole screen tested about 5,500 compounds, of which about 2,000 (36%) were called active. Not shown: some 18% with an inconclusive outcome. Cut-off read from the data, not from the text of the source: active = normalized growth mostly below about 0.91 (no sharp cut-off); inconclusive = no clear call, values can overlap the other calls; inactive = mostly above about 0.92. This is one part of the list.

Experiment: chemical genetic growth profiling, strain panel (AID 1159580);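 note: tested at 20 µM; growth read once vehicle control cultures reached saturation at 30 °C; 1 = growth at the plate median or of vehicle wells; lower values mean less growth of the strain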
Conditions: growth OD

Measured: normalized growth

C1CNCCN1
inactive: S. cerevisiae deletion strains, locus YJR066W, strain TOR1, hits give low values 0.957 | S. cerevisiae deletion strains, locus YJR075W, strain HOC1, hits give low values 1.02 | S. cerevisiae deletion strains, locus YKL009W, strain mrt4, hits give low values 0.989 | S. cerevisiae deletion strains, locus YKL068W, hits give low values 0.999 | S. cerevisiae deletion strains, locus YKL085W, strain MDH1 (second series), hits give low values 1.01 | S. cerevisiae deletion strains, locus YKL085W, strain MDH1, hits give low values 1.01 | S. cerevisiae deletion strains, locus YKL160W, strain elf1, hits give low values 1.02 | S. cerevisiae deletion strains, locus YKL190W, strain CNB1, hits give low values 1 | S. cerevisiae deletion strains, locus YKR001C, strain vps1, hits give low values 1 | S. cerevisiae deletion strains, locus YKR026C, strain gcn3, hits give low values 1.01 | S. cerevisiae deletion strains, locus YKR091W, strain srl3, hits give low values 1.01 | S. cerevisiae deletion strains, locus YLL001W, strain dnm1, hits give low values 1.02 | S. cerevisiae deletion strains, locus YLL026W, hits give low values 1.01 | S. cerevisiae deletion strains, locus YLL041C, strain sdh2, hits give low values 1.02 | S. cerevisiae deletion strains, locus YLR027C, strain aat2, hits give low values 1.01 | S. cerevisiae deletion strains, locus YLR039C, strain RIC1, hits give low values 1.01 | S. cerevisiae deletion strains, locus YLR058C, strain SHM2, hits give low values 1.01 | S. cerevisiae deletion strains, locus YLR102C, strain apc9, hits give low values 0.994 | S. cerevisiae deletion strains, locus YLR113W, strain HOG1, hits give low values 1.02 | S. cerevisiae deletion strains, locus YLR221C, strain rsa3, hits give low values 1.01 | S. cerevisiae deletion strains, locus YLR258W, strain gsy2, hits give low values 1.01 | S. cerevisiae deletion strains, locus YLR262C, strain YPT6 (second series), hits give low values 1.03 | S. cerevisiae deletion strains, locus YLR262C, strain YPT6, hits give low values 1.02 | S. cerevisiae deletion strains, locus YLR268W, strain sec22, hits give low values 0.987 | S. cerevisiae deletion strains, locus YLR320W, strain mms22, hits give low values 1.02 | S. cerevisiae deletion strains, locus YLR330W, strain CHS5, hits give low values 1.01 | S. cerevisiae deletion strains, locus YLR342W, strain FKS1 (second series), hits give low values 1.02 | S. cerevisiae deletion strains, locus YLR342W, strain FKS1, hits give low values 1.02 | S. cerevisiae deletion strains, locus YLR357W, strain rsc2, hits give low values 1.02 | S. cerevisiae deletion strains, locus YLR370C, strain arc18, hits give low values 1.02 | S. cerevisiae deletion strains, locus YLR371W, strain rom2, hits give low values 0.997 | S. cerevisiae deletion strains, locus YLR384C, strain iki3, hits give low values 1.01 | S. cerevisiae deletion strains, locus YLR418C, strain cdc73, hits give low values 0.994 | S. cerevisiae deletion strains, locus YML016C, strain PPZ1, hits give low values 1.02 | S. cerevisiae deletion strains, locus YML032C, strain rad52, hits give low values 0.989 | S. cerevisiae deletion strains, locus YML120C, strain ndi1, hits give low values 1 | S. cerevisiae deletion strains, locus YML124C, strain tub3, hits give low values 0.999 | S. cerevisiae deletion strains, locus YMR058W, strain fet3, hits give low values 1.02 | S. cerevisiae deletion strains, locus YMR078C, strain ctf18, hits give low values 1 | S. cerevisiae deletion strains, locus YMR125W, strain sto1, hits give low values 1.03 | S. cerevisiae deletion strains, locus YMR129W, hits give low values 1.01 | S. cerevisiae deletion strains, locus YMR205C, strain PFK2, hits give low values 1.03 | S. cerevisiae deletion strains, locus YMR223W, strain ubp8, hits give low values 0.987 | S. cerevisiae deletion strains, locus YMR231W, strain pep5, hits give low values 1.02 | S. cerevisiae deletion strains, locus YMR263W, strain SAP30, hits give low values 1.01 | S. cerevisiae deletion strains, locus YMR307W, strain GAS1, hits give low values 1.04 | S. cerevisiae deletion strains, locus YNL067W, strain RPL9B, hits give low values 1.02 | S. cerevisiae deletion strains, locus YNL071W, strain lat1, hits give low values 1.01 | S. cerevisiae deletion strains, locus YNL128W, strain TEP1, hits give low values 1.01 | S. cerevisiae deletion strains, locus YNL153C, strain GIM3, hits give low values 1.02 | S. cerevisiae deletion strains, locus YNL183C, strain NPR1, hits give low values 0.975 | S. cerevisiae deletion strains, locus YNL209W, strain ssb2, hits give low values 1.02 | S. cerevisiae deletion strains, locus YNL233W, strain BNI4, hits give low values 1.01 | S. cerevisiae deletion strains, locus YNL248C, strain rpa49, hits give low values 1.01 | S. cerevisiae deletion strains, locus YNL250W, strain rad50, hits give low values 0.993 | S. cerevisiae deletion strains, locus YNL271C, strain bni1, hits give low values 1 | S. cerevisiae deletion strains, locus YNL298W, strain CLA4, hits give low values 0.985 | S. cerevisiae deletion strains, locus YNL307C, strain MCK1, hits give low values 0.996 | S. cerevisiae deletion strains, locus YNL322C, strain KRE1 (second series), hits give low values 1.02 | S. cerevisiae deletion strains, locus YNL322C, strain KRE1, hits give low values 1.01 | S. cerevisiae deletion strains, locus YNR049C, strain mso1, hits give low values 1.01 | S. cerevisiae deletion strains, locus YNR052C, strain pop2, hits give low values 1.01 | S. cerevisiae deletion strains, locus YOL006C, strain TOP1, hits give low values 1.06 | S. cerevisiae deletion strains, locus YOL012C, strain htz1 1.02 | S. cerevisiae deletion strains, locus YOL147C, strain pex11, hits give low values 0.985 | S. cerevisiae deletion strains, locus YOR001W, strain rrp6, hits give low values 1.01 | S. cerevisiae deletion strains, locus YOR061W, strain CKA2, hits give low values 1.01 | S. cerevisiae deletion strains, locus YOR069W, strain VPS5, hits give low values 1 | S. cerevisiae deletion strains, locus YOR070C, strain gyp1, hits give low values 1.03 | S. cerevisiae deletion strains, locus YOR080W, strain dia2, hits give low values 1.02 | S. cerevisiae deletion strains, locus YOR083W, strain WHI5, hits give low values 1.02 | S. cerevisiae deletion strains, locus YOR106W, strain vam3, hits give low values 1.02 | S. cerevisiae deletion strains, locus YOR136W, strain idh2, hits give low values 0.99 | S. cerevisiae deletion strains, locus YOR144C, strain elg1, hits give low values 1 | S. cerevisiae deletion strains, locus YOR184W, strain ser1, hits give low values 0.981 | S. cerevisiae deletion strains, locus YOR231W, strain MKK1, hits give low values 1.01 | S. cerevisiae deletion strains, locus YOR265W, strain rbl2, hits give low values 1.01 | S. cerevisiae deletion strains, locus YOR270C, strain vph1, hits give low values 1.01 | S. cerevisiae deletion strains, locus YOR290C, strain snf2, hits give low values 0.996 | S. cerevisiae deletion strains, locus YOR316C, strain cot1, hits give low values 0.997 | S. cerevisiae deletion strains, locus YPL051W, strain arl3, hits give low values 1.01 | S. cerevisiae deletion strains, locus YPL055C, strain LGE1, hits give low values 1.03 | S. cerevisiae deletion strains, locus YPL078C, strain atp4, hits give low values 1.01 | S. cerevisiae deletion strains, locus YPL106C, strain sse1, hits give low values 1.01 | S. cerevisiae deletion strains, locus YPL240C, strain hsp82, hits give low values 1.03 | S. cerevisiae deletion strains, locus YPL256C, strain CLN2, hits give low values 0.996 | S. cerevisiae deletion strains, locus YPR119W, strain clb2, hits give low values 0.985 | S. cerevisiae deletion strains, locus YPR141C, strain kar3, hits give low values 0.992 | S. cerevisiae deletion strains, locus YPR163C, strain tif3, hits give low values 0.997 | S. cerevisiae deletion strains, locus YPR167C, strain met16, hits give low values 0.985 | S. cerevisiae deletion strains, strain wtn01, hits give low values 0.993 | S. cerevisiae strains, strain wild type, hits give low values 0.999
